Experimental data as given in the supplement of paper PMC6555819.

Key:
Experiment in all cases: PBM binding z-score (relative to random genomic background probes); higher = stronger binding; sequences stand for … in GC…GCGATTGACAGCGTAGAATGAAGG
[1] = tested on: PPARg:RXRa DBDmut IVT, anti-RXR (DBD mutation: RXRa K156A/R161A, NR concentration 270 nM, RXRa partner concentration 90 nM)
Procedure, shortened: (§1)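 Binding buffer was PBS pH 7.4 with 2% milk, 0.02% Triton X-100, 1 mM DTT, 0.2 mg/mL BSA and 0.4 mg/ml salmon testes DNA. In it, ligand-free nuclear receptor dimers were incubated 1 h on custom Agilent 4×180K protein-binding microarrays carrying double-stranded probes. Antibodies against each partner (one per run) detected binding, and z-scores were calculated against random background probes after regression normalization of scanned fluorescence.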

[2] = tested on: PPARg:RXRa IVT, anti-PPARg (NR concentration 270 nM, RXRa partner concentration 90 nM)
Procedure, shortened: as §1

[3] = tested on: PPARg DBDmut:RXRa IVT, anti-PPARg (DBD mutation: PPARg1 K132A/R137A, NR concentration 270 nM, RXRa partner concentration 90 nM)
Procedure, shortened: as §1

[4] = tested on: PPARg DBDmut IVT, anti-PPARg (DBD mutation: PPARg1 K132A/R137A, NR concentration 270 nM)
Procedure, shortened: as §1

[5] = tested on: PPARg homodimer (NR concentration 180 nM)
Procedure, shortened: as §1

[6] = tested on: PXR:RXRa (NR concentration 270 nM, RXRa partner concentration 90 nM)
Procedure, shortened: as §1

[7] = tested on: PXR homodimer (NR concentration 270 nM)
Procedure, shortened: as §1

[8] = tested on: RARa:RXR (NR concentration 270 nM, RXRa partner concentration 90 nM)
Procedure, shortened: as §1

[9] = tested on: RARa homodimer (NR concentration 270 nM)
Procedure, shortened: as §1

[10] = tested on: RARb:RXRa (NR concentration 270 nM, RXRa partner concentration 90 nM)
Procedure, shortened: as §1

Sequence | PBM binding z-score [1] | PBM binding z-score [2] | PBM binding z-score [3] | PBM binding z-score [4] | PBM binding z-score [5] | PBM binding z-score [6] | PBM binding z-score [7] | PBM binding z-score [8] | PBM binding z-score [9] | PBM binding z-score [10]
AGTCAAAGTTCATCTAGGTAAGGTAAGATATGCT | 0.598 | 3.32 | 1.53 | 0.676 | 3.1 | 5.24 | 5.75 | 3.9 | 1.68 | 4.91
CCAGACAGGTGAGAGGTAACTCAGTCTGGTACGC | 1.59 | 1.87 | -0.562 | -0.501 | 0.989 | -0.00466 | -0.224 | 0.194 | 0.0236 | 0.78
TCTTGTAGATCCGCAGGTTAAGAAAGCTGGCCAA | 1.29 | -0.0295 | 0.383 | -0.621 | -0.223 | 0.161 | -1.09 | 0.597 | -0.725 | 0.136
CCTAGCAGGCGAATCTGGGTCACTCAAGGCTTGA | 4.47 | 5.39 | -1.46 | -1.28 | 0.225 | 0.221 | -0.605 | 1.13 | -0.282 | 0.812
AGTCAACGTTCACTAGGTAACGTAAGATTCAGCT | 2.07 | 2.83 | 0.496 | 0.783 | -0.0596 | -0.163 | -0.41 | -0.184 | -0.305 | 0.64
TTACCAAGGTGAAAGGCCGTTGATGCACGCCTTG | 1.83 | 3.1 | 1.11 | -0.0172 | 1.5 | 0.172 | -0.516 | 1.1 | -0.123 | 1.66
CCTTACGGGTCACTCCAGGTTTTAGCATCGGAGT | 2.81 | 3.28 | 2.95 | 0.802 | 3.03 | 3.61 | 0.181 | 4.14 | 0.643 | 3.68
CCTAGCAGGCCAATCTGGGACACTCAAGGCTTGA | 3.13 | 2.73 | -0.765 | -0.94 | -0.694 | -0.828 | -0.916 | -0.753 | -0.862 | 0.0896
CCTTACGGCTCAAGGTTATAGCACGGGTGGTACG | -0.441 | -0.312 | -1.23 | -0.222 | 0.358 | 0.204 | 0.404 | 0.389 | 0.282 | 0.562
TTTCCAAGGTGAAGGTCGTTGATCCCTCTGTAGA | 1.63 | 3.3 | -0.24 | 0.793 | 1.03 | 1.68 | 0.247 | 2.21 | -0.347 | 2.29
ATCTCTAGGTACCCAAGTTCAGTGAATGCCGAAC | 0.72 | 1.02 | 0.772 | 0.793 | 0.883 | 1.76 | 1.62 | 0.698 | 0.262 | 1
TCTTGTAGATCAAAGGTTAAGTAAGCCGAAGCCT | 2.31 | 3.98 | 0.677 | 0.732 | 0.931 | 2.16 | 0.0156 | 3.2 | 0.12 | 2.23
ACTAGTTAGTCAGCTGAGGTCACACACAATTCGG | 0.771 | 2.31 | 0.856 | 0.622 | 2.26 | 5.14 | 1.6 | 5.01 | 1.35 | 3.3
CCGAGTAGGTTGTGGGGCATTCAGGCAACGGTGA | 1.04 | 1.29 | -1.06 | -0.659 | 0.736 | -0.334 | 0.115 | -0.303 | 0.109 | 0.0437
ACTCAAAGTTCACTAGGTAACGTAAGATTCAGCT | 3.09 | 4.19 | 1.81 | 1.14 | 3.86 | 4.2 | 3.09 | 3.17 | 3.01 | 4.95
GATACCGGGTCAGCTAGAGGCCAGAGTATGGAAA | 0.693 | 2.49 | -0.62 | -0.769 | 1.94 | 2.41 | -0.56 | 3.53 | -0.152 | 3.28
ACTTACGGGTCAACGAGGTAATAGCACGCGTATA | 3.55 | 4.22 | 1.27 | 1.43 | 2.86 | 3.81 | 0.484 | 4.62 | 0.585 | 4.15
TCTATCAGTTGAAGGGCAACCGACGAGTCCGTTT | 2.02 | 0.545 | -0.244 | 0.0205 | 0.44 | 0.571 | 0.541 | 0.596 | 0.00832 | 1.63
CCTGACAGGTGAGAAGGTAACTCAGCCTCGATTA | 1.12 | 0.913 | -0.717 | -0.671 | 0.832 | -0.216 | -0.0629 | 0.621 | -0.07 | 0.751

Sequence | PBM binding z-score [1] | PBM binding z-score [2] | PBM binding z-score [3] | PBM binding z-score [4] | PBM binding z-score [5] | PBM binding z-score [6] | PBM binding z-score [7] | PBM binding z-score [8] | PBM binding z-score [9] | PBM binding z-score [10]
ATCGGAAGGTCGTGAGGTGAGTATACAGAAAGGC | -0.372 | 1.37 | -0.0584 | 0.491 | 1.77 | 1.71 | 0.639 | 2.72 | 1.05 | 2.83
CCTGCTAGGTCACTGGTCAGCTAAAGCAGCTCGC | 4.87 | 4.51 | 0.683 | -0.736 | 1.51 | 1.27 | -0.378 | 2.08 | -0.0661 | 3.92
GCTAGCAGGCCATGTGGGTCACTCAATGACGGGC | 2.25 | 3.4 | -0.133 | -0.744 | -0.23 | 0.289 | -0.533 | 0.567 | -0.664 | 1.26
TCTGCAAGGTCAGTTGGTCAGCTAACGAGCTGCC | 1.67 | 2.69 | 0.998 | 1.09 | 1.99 | 2.09 | -0.237 | 2.67 | -0.428 | 4.43
CATACAGGGTCAGCTAGGCCAGACTAGGGACGGC | 1.3 | 2.37 | 0.631 | 0.373 | 0.901 | 2.01 | 0.149 | 2.36 | 0.259 | 3.94
AATTCAGGGTCATCGTAGGCCAGAGTACGCACAG | 3.42 | 4.57 | 2.45 | 3.09 | 2.85 | 5.49 | 1.43 | 5.54 | 1.45 | 4.45
ATTCAAAGTTCAGGACGAGGTAACGTAAAGCACG | -0.268 | 1.33 | 1.03 | 0.76 | 1.93 | 2.95 | 1.44 | 3.01 | 0.385 | 4.19
CAAACTAGGACACGAAAGGTCAAAGTCGAATGAC | 6.64 | 6.94 | 2.48 | 3.31 | 4.51 | 5.64 | 1.78 | 6.19 | 3.15 | 4.52
TTACCAAGGTGAGCTTAGGTCGTTGATCCAACTC | 1.61 | 1.67 | -0.375 | -0.536 | -0.601 | 1.62 | -0.264 | 0.665 | -0.83 | 1.36
GCTATTAGTTGAGAGGGCAACCGAATGATTCTCG | 0.549 | 0.28 | 0.117 | -0.0279 | 0.87 | 0.651 | -0.0553 | 0.826 | 0.278 | 1.4
TCTTGTAGATCAAAGGTTAAGAGAGCCGAAGCCT | 1.9 | 3.87 | 0.236 | -0.197 | 0.759 | 1.87 | -0.162 | 3.06 | 0.341 | 1.9
TCTTGTAGATCAATAGAGTTTAAGAAAGTGCGCT | 1.58 | 0.625 | 0.851 | 0.852 | -0.192 | 2.24 | 0.847 | 0.263 | 0.0115 | 0.375
ATAAGTAGGTTATCGGGTCATTCAGTTTGCGCAT | 7.58 | 7.8 | 5.22 | 5.33 | 3.5 | 3.91 | 7.66 | 3.84 | 2.2 | 2.61
AGTATGAGGTTAAGATCAGGGAAACAGAATACAT | 0.462 | 1.01 | 0.752 | 1.37 | 1.32 | 1.15 | 0.499 | 1.84 | 0.731 | 1.98
CCTTACGGGTCACTCCAGGTTATCGCATCGGAGT | 2.41 | 3.83 | -0.0167 | -0.117 | 1.35 | 4.65 | 0.118 | 3.01 | 0.208 | 3.55
TCGTATAGGTAATACAGGTGAAAGTCGGCATCTA | 2.32 | 2.24 | 0.787 | 1.03 | 0.975 | 0.742 | 0.293 | 0.746 | 1.16 | 0.691
CGAACTAGGTCAAGGACAGTCAATCTCCGCACGC | 8.01 | 8.24 | 1.66 | 1.8 | 1.37 | 1.25 | 0.00572 | 2.09 | 0.256 | 4.08
TCATATAGGTAAACAGGTGAAACTCCGTAAGTTA | 5.13 | 4.56 | 1.07 | 1.38 | 1.21 | 0.711 | 0.237 | 1.28 | 0.733 | 0.76
TTACCAAGGCGAAAGGTCGTTGATGCACGCCTTG | 0.0972 | 2.19 | -0.305 | -0.595 | 0.815 | 1.96 | -0.0871 | 2.49 | 0.25 | 1.83
